From PubChem BioAssay AID686971 (National Center for Advancing Translational Sciences (NCATS), 2013) come the findings set out here.

Hit rate of the full screen: of about 360,000 compounds, about 7,500 (2.1%) were called active. About 8% were inconclusive and are not listed. The call rests on the fitted dose curve; in most records, active means well fitted cell-killing curve with a large enough effect; inconclusive means small, poorly fitted or top-dose-only effect, or effect the other way, or another doubt; inactive means no such curve, though single readings can be large or run the other way. For the sample, actives were picked, then their nearest neighbours and some compounds at random.
Potency means the concentration at half of the fitted maximal effect.

A short description of this assay: qHTS for induction of synthetic lethality in tumor cells producing 2HG: qHTS for the HT-1080-IDH1KD cell line.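 On activity, negative = toxicity: 0% = DMSO wells and -100% = cell-free medium wells.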 As to conditions: HT-1080 IDH1 knockdown viability, ATP luminescence, 48 h; series mostly up to 46.1 µM; activity, negative = toxicity: at the top concentration. The gist of the method:
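After a 2 h attachment period, IDH1KD HT-1080 cells took pin-transferred compound for 48 h at 37 °C; ATP-based luminescence after 10 min room-temperature reagent incubation reported viability.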
On the technique in general: qHTS replaces the single test concentration by a dilution series.
Regarding `COc1ccc(Br)cc1/C=N/NC(=O)c1cccc(S(=O)(=O)N2CCOCC2)c1`, the “activity, negative = toxicity” value was -20.3% (inactive). Same read-out and setting: for `CC(=O)C[C@@H]1OC[C@H](CO)N1S(=O)(=O)c1ccc(C)cc1` the value was 22.6% (inactive). On the same count and under the same terms, to `CCCOc1cccc(C(=O)NCCCNC(=O)c2cccnc2)c1` belongs 0.556% (inactive); to `Cc1ccc(S(=O)(=O)NN=C2CC(C)(C)CC(=O)C2(C)C)cc1`, 0.409% (inactive). As for `Cc1cccc(N(CC(=O)N2CCCC2)S(C)(=O)=O)c1C`, the “activity, negative = toxicity” value is 0.0682% (inactive). As for `COc1cccc(OCCOc2cccc(/C=N/n3cnnc3)c2)c1`, the “activity, negative = toxicity” value was -5.79% (inactive). Consider `CN(C)c1nc(=Nc2cccc(Cl)c2)ss1`, for which the “activity, negative = toxicity” value was -2.12% (inactive). On the same count and under the same terms, to `CSc1ccccc1-c1nnc(-c2ccc(Cl)cc2)o1` belongs -1.6% [at 9.24 µM] (inactive); to `CC1=C(C(=O)N2CCOCC2)CC(CC(=O)NCCCN(C)C)C(=O)N1Cc1ccc(C(C)(C)C)cc1` (stereo unspecified), 20.4% (inactive). In the case of `Cc1cc2c(cc1C)N1C(=O)c3cc4ccccc4cc3NC(=O)C1C(=O)N2` (stereo unspecified), the “activity, negative = toxicity” value was 1.1% (inactive). In the case of `Cc1cc2nc(-c3ccco3)c(Cc3cccc(F)c3)n2c(C)c1Br`, the Potency is 20.6 µM (active).

Consider `O=C(O)C(c1ccccc1)N1C(=O)/C(=C\c2ccc(-c3cccc(Cl)c3)o2)SC1=S` (stereo unspecified), for which the “activity, negative = toxicity” value is 5.09% (inactive). In the case of `Nn1cnnc1N/N=C/c1cc([N+](=O)[O-])c(Cl)cc1Cl`, the “activity, negative = toxicity” value was 1.7% (inactive). Turning to `CN(C)CCCN(C(=O)c1ccc(S(=O)(=O)N2CCCCCC2)cc1)c1nc2ccc(Br)cc2s1`, the Potency is 16.4 µM (active). With `COc1ccc(C(=O)NCC(=O)N/N=C/c2ccc([N+](=O)[O-])o2)cc1OC`, the Potency is 14.6 µM (active). In the case of `Cc1ccc(-n2ncc3c2CCCC3NC(=O)c2cnccn2)cc1C` (stereo unspecified), the “activity, negative = toxicity” value was -13.4% (inactive). The same measure, in the same setting: to `CCN1CCN(CC(=O)Nc2sc3c(c2C#N)CCC3)CC1` belongs 14.3% (inactive). Same read-out and setting: for `CC(C)Oc1cc(F)ccc1-c1cc(C(=O)Nc2ccc(F)cc2)[nH]n1` the value was 23.9% (inactive); for `COC(=O)c1ccc2nc(-c3ccc(Cl)cc3)c(Cc3cccc(F)c3)n2c1`, 9.38% (inactive). Turning to `Cc1ccc(Nc2nc(-c3ccc(O)cc3O)cs2)nc1`, the Potency was 1.84 µM (active).

With `COC(=O)c1ccc2nc(C3CCCCC3)c(Cc3cccc(F)c3)n2c1`, the “activity, negative = toxicity” value is -10.3% (inactive). Still for that read-out and setting: for `COc1ccc(NC(=O)C[C@H]2C(=O)N(CCc3ccccc3)C[C@@H]2C)cc1` the value was 3.77% (inactive). Regarding `O=C(Nc1ccon1)c1nc[nH]c1C(=O)NCc1ccccc1`, the Potency was 2.59 µM (active).

In the case of `COc1ccc(-c2c(C#N)cnc(C)c2C)c(O)c1OC`, the “activity, negative = toxicity” value was 4.41% (inactive). In the case of `CCn1cc(CN2CCC(n3nccc3NC(=O)CCCc3ccccc3)CC2)c(C)n1`, the “activity, negative = toxicity” value is -0.78% (inactive). Regarding `O=C(c1cc(C2CCCCN2S(=O)(=O)c2ccccc2)on1)N1CCOCC1` (stereo unspecified), the “activity, negative = toxicity” value is 19.8% (inactive). On to `O=C(Cc1csc(Nc2nc(=S)[nH]c3ccccc23)n1)NCCCN1CCN(c2cccc(Cl)c2)CC1`, for which the Potency was 20.6 µM (active).

With `Cc1ccc(Cc2c(-c3ccco3)nc3ccc(Cl)cn23)cc1`, the Potency is 16.4 µM (active). In the case of `CS(=O)(=O)Nc1cccc(-c2cn3ccccc3n2)c1`, the “activity, negative = toxicity” value was 2.25% (inactive). Still for that read-out and setting: for `COc1ccc([C@H]2N[C@]3(CCCN(Cc4ccco4)C3=O)[C@H]3C(=O)N(C)C(=O)[C@@H]23)cc1` the value was -1.26% (inactive). `CCOC(=O)/C(=N\Nc1cc(Cl)ccc1Cl)N1CCN(C)CC1`: the Potency was 20.6 µM (active). For `Cc1ccc(C)n1NC(=O)c1ccc([N+](=O)[O-])cc1`, the “activity, negative = toxicity” value was -6.65% (inactive). The same measure, in the same setting: to `O=[N+]([O-])c1ccc(C=NN=Cc2ccc([N+](=O)[O-])cc2)cc1` belongs 10.6% (inactive); to `COc1ccc(-c2nn(-c3ccccc3)cc2/C=C\C(=O)N2CCOCC2)cc1[N+](=O)[O-]`, 2.09% (inactive). On to `Cc1ccc(C(=O)N[C@H](C(=O)N2CCN(c3ncccn3)CC2)C(C)C)cc1`, for which the “activity, negative = toxicity” value was -5.92% (inactive).

With `O=C(NCCc1ccccc1)C1CCN(S(=O)(=O)c2ccc(Br)s2)CC1`, the “activity, negative = toxicity” value is -5.3% (inactive). The same measure, in the same setting: for `CN(C)C(=O)COC(=O)c1cccc(S(=O)(=O)N2CC3(C)CC2CC(C)(C)C3)c1` (stereo unspecified) the value was -3.59% (inactive). For `CCCc1ccc(S(=O)(=O)N2CCN(C(=O)c3cc(C)on3)CC2)cc1`, the “activity, negative = toxicity” value was -0.945% (inactive). Turning to `COc1ccc(-c2n[nH]c(C)c2-c2ccc(OC)c(OC)c2)c(O)c1`, the Potency was 18.4 µM (active).

For the molecule `COC(=O)C[C@@H]1C=C[C@@H](NC(=O)c2cccnc2)[C@@H](CO)O1`, the “activity, negative = toxicity” value is 8.29% (inactive). Same read-out and setting: for `N#Cc1ccc(C(C(=O)NCc2ccccc2)n2c(=O)c(-c3ccco3)nc3ccccc32)cc1` (stereo unspecified) the value was -2.37% (inactive). As to `O=CNc1cc(-c2ccc(C(=O)N3CCOCC3)cc2)cn2c(-c3ccc(F)cc3)cnc12`, the Potency is 13 µM (active).

With `CCCCN1CC(C)(C)[C@H](CC(=O)Nc2ccc(Br)cc2)C1=O`, the “activity, negative = toxicity” value is 8.88% (inactive). As to `C[C@@H]1CN([C@@H](C)CO)C(=O)CCCn2nncc2CO[C@H]1CN(C)C(=O)Nc1ccc(C(F)(F)F)cc1`, the “activity, negative = toxicity” value is -7.94% (inactive).

For the molecule `CC1(C(=O)NCc2ccccc2)CSCC(=O)N1CCCN1CCOCC1` (stereo unspecified), the “activity, negative = toxicity” value is -9.76% (inactive). On to `CC(=O)NN=C(C)c1ccc(NC(=O)C2CC2)cc1`, for which the “activity, negative = toxicity” value is -0.362% (inactive).

In the case of `Cc1cccc(CN2CCN(C3CN(Cc4cn(Cc5ccccc5F)nn4)S(=O)(=O)C3)CC2)c1` (stereo unspecified), the “activity, negative = toxicity” value was 2.12% (inactive). The same measure, in the same setting: for `COc1cc(F)ccc1-c1cc(C(=O)NCC2CCCCC2)[nH]n1` the value was -0.877% (inactive); for `COc1ccc(C(=O)C(OP(=O)(OC)OC)c2ccccc2OC)cc1` (stereo unspecified), 7.41% (inactive). In the case of `COc1cccc2c1C(=O)c1c(O)c3c(c(O)c1C2=O)CC(O)(C(C)=NNC(=O)c1ccc(Cl)c(Cl)c1)CC3OC1CC(N)C(O)C(C)O1` (stereo unspecified), the Potency was 1.16 µM (active). On to `COc1cc(Br)cc(/C=N/c2ncn[nH]2)c1O`, for which the Potency was 15.8 µM (active).

On to `CCN(CC)C(=O)C(C)N1c2cccc3cccc(c23)S1(=O)=O` (stereo unspecified), for which the “activity, negative = toxicity” value was 0.219% (inactive).

As for `C[C@H](O)[C@@H]1C(=O)N2CCc3c([nH]c4ccccc34)[C@@H]2C[C@@H]1N(C)C(=O)Nc1ccc(F)cc1`, the “activity, negative = toxicity” value was -2.42% (inactive). Consider `CC1CCCC(C)N1C(=O)COC(=O)c1ccccc1C(=O)c1ccccc1` (stereo unspecified), for which the “activity, negative = toxicity” value is 0.369% (inactive).

`COc1ccc(Nc2cc(Sc3ccc(OC)cc3)ncn2)cc1`: the “activity, negative = toxicity” value is -20.5% (inactive). In the case of `Cc1ccc(C(=O)NNC(=O)c2cccs2)cc1`, the “activity, negative = toxicity” value was 20.8% (inactive). The same measure, in the same setting: to `COC(=O)c1ccccc1N=NNc1ccc([N+](=O)[O-])cc1` belongs 5.48% (inactive); to `O=S(=O)(NCc1cccnc1)c1ccc(Br)s1`, 1.62% (inactive).

In the case of `CCN1CCC2(CC1)N=C(c1ccc(F)cc1)C(=S)N2C(=O)c1ccc(C)cc1`, the Potency was 23.1 µM (active).

As for `Cc1ccccc1Nc1nc(-c2cccnc2)cs1`, the “activity, negative = toxicity” value was 4.29% (inactive). In the case of `CCc1c(N=O)c(-c2ccccc2)n(O)[n+]1[O-]`, the “activity, negative = toxicity” value is -7.78% (inactive).

On to `Cc1ccccc1NC(=O)Cc1nc(COC(=O)C(C)(C)Oc2ccc(Cl)cc2)cs1`, for which the “activity, negative = toxicity” value was 2.59% (inactive). Still for that read-out and setting: to `Cc1noc(C)c1NC(=O)N(C)C[C@@H]1Oc2cc(Br)ccc2S(=O)(=O)N([C@@H](C)CO)C[C@H]1C` belongs 0.461% (inactive). With `NC1=CC(=O)C(=O)c2cccnc21`, the Potency was 11.6 µM (active).

For the molecule `COCCNC(=O)C1(C)CCCN(Cc2cccc(F)c2)C1` (stereo unspecified), the “activity, negative = toxicity” value was 9.99% (inactive). Still for that read-out and setting: to `COC(=O)c1ccc(CN2C(=O)C(Cc3ccccc3)ON=C2c2ncccc2C)o1` (stereo unspecified) belongs 17.4% (inactive).
